Shown are actives, neighbours in structure and some others; about 21% of the full set was active somewhere.
NS1 function inh: inhibitors of influenza NS1 protein function. Potency, µM (top dose mostly 46.1 µM), without a hit: top-dose activity, positive = more growth. AID 2326. 0.4% of 270,000 active; calls by dose curve; also: potency is read from the fitted curve at half-maximal effect; actives are rising curves; nearly all actives have a fitted effect of over 50% in size
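Recovery from NS1-induced slow growth read by OD600 in budding yeast switched to galactose assay medium (pH 6.0, -URA) at 1:100 dilution. Compound 23 nl per well; the matching strain lacking NS1 serves as control.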
Shiga toxin inh: Shiga toxin inhibition; Vero cells, Shiga toxin protein synthesis inhibition reporter; inhibition, % at 38.7 µM; 9.2% of 290,000 active; AID 2315; in the data active = inhibition mostly above about 28%, no sharp cut-off; inactive = mostly below about 43%; also: 0% is about no effect
Pf growth 96h: P. falciparum growth inhibition at 96 hour, primary screen for plastid delayed-death inhibitors; P. falciparum luciferase reporter growth, 96 h; Potency, µM (series often up to 28.7 µM), for the others: at the highest dose activity change, negative = inhibition, usual class: inhibitors; 6.9% of 320,000 active; AID 504834; also: potency is read from the fitted curve at half-maximal effect; % is scaled to controls: 0 for no effect and ±100 for the full control effect
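Cell-based qHTS: luciferase-tagged P. falciparum in erythrocytes (2% hematocrit, 0.05% parasitemia final) incubated with compounds for 96 hours, 37 C, 5% CO2; luciferase detection reagent then added and luminescence measured.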
Pf growth 48h: inhibits P. falciparum growth in the first generation, 48 h; Potency, µM (top dose mostly 28.7 µM), inactives show at the highest dose activity change, negative = inhibition, most hits filed as inhibitors; P. falciparum luciferase growth in erythrocytes, 48 h; 5.9% of 310,000 active; also: potency is read from the fitted curve at half-maximal effect; % is scaled to controls: 0 for no effect and ±100 for the full control effect
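Luminescence readout; reporter = integrated firefly luciferase in P. falciparum. RBC culture at 2% hematocrit, 0.1% parasitemia final, 37 C/5% CO2; decreased signal taken as growth inhibition.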
Sm TGR block: inhibitors of Schistosoma mansoni thioredoxin glutathione reductase | 3% of 360,000 active | purified TGR, DTNB reduction, TNB absorbance 405 nm | Potency, µM (series often up to 114 µM), for the others: at the top dose activity change, negative = inhibition, usual class: inhibitors | Q962Y6 | AID 485364; also: potency is read from the fitted curve at half-maximal effect; % is scaled to controls: 0 for no effect and ±100 for the full control effect; nearly all actives have a fitted effect of over 60% in size
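First, TGR (20 nM dispensed) and NADPH were mixed with compound. Second, a 15 min room-temperature incubation followed. Third, further NADPH and then DTNB were added to start the reaction. Finally, TNB absorbance was monitored kinetically.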
Cycloheximide cs: affects cycloheximide protein synthesis inhibition readout, counter-screen | AID 2314 | cell reporter, cycloheximide protein synthesis inhibition counterscreen | max response, % | 12% of 300,000 active; in the data active = max response mostly above about 13%, no sharp cut-off; inactive = mostly below about 14%; also: read at 38.3 µM for the half of the compounds with a filed dose; 0% is about no effect
Starred values were filed as active, the others as inactive; ! = not confirmed by another sample; [ ] = another dose, or the depositor's remark. Unless noted, calls follow the shape of the dose curve; as a rule, active = well fitted curve in the direction sought with a large enough effect; inconclusive = small, poorly fitted or top-dose-only effect, or another doubt; inactive = no such curve, though single readings can be large; an effect the other way counts as inactive or inconclusive.

How did CC1CN=C(N(C(=O)Nc2ccccc2)c2ccc(S(=O)(=O)N3CCOCC3)cc2)S1 (stereo not drawn) do in these assays?
NS1 function inh: -4.2%; Shiga toxin inh: 21.4; Pf growth 96h: 47.4%; Pf growth 48h: 46.9%; Sm TGR block: 2.1%; Cycloheximide cs: 17.8*

What do the screens show for `COc1ccc(C(CCN2CCN(c3ccccc3)CC2)c2c(O)cc(OC)cc2OC)cc1` (stereo not drawn)?
NS1 function inh: -1.2%; Shiga toxin inh: -10.6; Pf growth 96h: 0.465µM*; Pf growth 48h: 1.04µM*; Sm TGR block: 6.9%; Cycloheximide cs: -5.1

How did Cc1ccc2nc(-c3ccc(-c4ccccn4)s3)cn2c1 do in these assays?
NS1 function inh: -63.9%; Shiga toxin inh: 68.6*; Pf growth 96h: 177.1%; Pf growth 48h: 78.5%; Sm TGR block: -20.6%; Cycloheximide cs: 44.7*

How did COc1ccc2[nH]c(-c3cccc(F)c3)cc(=O)c2c1 do in these assays?
NS1 function inh: -9.8%; Shiga toxin inh: 51.8*; Pf growth 96h: 5.22µM*; Pf growth 48h: inconclusive; Sm TGR block: -1.7%; Cycloheximide cs: 26.7*!

What do the screens show for `Cc1oc(C(=O)O)cc1CSCc1ccoc1C(=O)O`?
NS1 function inh: 3.5%; Shiga toxin inh: -1.4; Pf growth 96h: inconclusive; Pf growth 48h: 13.0%; Sm TGR block: -30.6%; Cycloheximide cs: 1.3

What do the screens show for `O=C1CCCC/C1=C\Nc1ccc(S(=O)(=O)Nc2cnc3ccccc3n2)cc1`?
NS1 function inh: 0.5%; Shiga toxin inh: 27.0; Pf growth 96h: 13.0%; Pf growth 48h: 19.4%; Sm TGR block: -25.8%; Cycloheximide cs: -1.1

How did Cc1ccc(NC(=S)N=Nc2c(O)[nH]c3ccccc23)cc1 do in these assays?
Shiga toxin inh: 52.6*; Pf growth 96h: 1.85µM*; Pf growth 48h: 5.22µM*; Sm TGR block: 21.1%; Cycloheximide cs: 22.2*

How did COc1cccc(OCCCn2c(-c3ccc(Cl)cc3)nc3ccccc3c2=O)c1 do in these assays?
Sm TGR block: -0.2%

Results for Cc1ccccc1Cn1c(=N)n(CC(O)c2ccco2)c2ccccc21 (stereo not drawn) ?
NS1 function inh: -3.9%; Shiga toxin inh: -16.8; Pf growth 96h: inconclusive; Pf growth 48h: 9.28µM*; Sm TGR block: 3.2%; Cycloheximide cs: 0.4

Results for Cc1ccc(C)c(SCC(=O)NCc2ccco2)c1 ?
NS1 function inh: -13.9%; Shiga toxin inh: 9.5; Pf growth 96h: inconclusive; Pf growth 48h: inconclusive; Sm TGR block: 1.0%; Cycloheximide cs: 1.2

Results for CO/N=C/CC(=O)c1ccc(-c2ccccc2)cc1 ?
NS1 function inh: -30.6%; Shiga toxin inh: 69.7; Pf growth 96h: 15.5%; Pf growth 48h: 5.5%; Cycloheximide cs: 18.0*

What do the screens show for `COc1cccc(Nc2ncnc3c2cnn3-c2cccc(C)c2)c1`?
NS1 function inh: 7.7%; Shiga toxin inh: 77.5*; Pf growth 96h: 51.5%; Pf growth 48h: 70.8%; Sm TGR block: 1.4%; Cycloheximide cs: 26.5*

Results for O=C(Cc1ccc(Cl)cc1)Nc1ccc(Br)cc1 ?
Shiga toxin inh: 73.8*; Pf growth 96h: -19.3%; Pf growth 48h: -7.2%; Sm TGR block: -3.8%; Cycloheximide cs: 30.5*

Results for Cc1occc1-c1nnc(SCCCC(=O)c2ccc(F)cc2)n1C ?
NS1 function inh: -7.2%; Shiga toxin inh: 23.4; Pf growth 96h: inconclusive; Pf growth 48h: inconclusive; Sm TGR block: -2.3%; Cycloheximide cs: -2.0

Results for Cc1ccc2c(cnn2C(=O)CCCC(=O)NC(C)c2ccccc2)c1 (stereo not drawn) ?
NS1 function inh: -68.5%; Shiga toxin inh: 9.8; Pf growth 96h: inconclusive; Pf growth 48h: 46.5%; Sm TGR block: -14.2%; Cycloheximide cs: 9.8

How did Cc1cccc(-c2nc3ccccc3n2Cc2ccccc2)c1 do in these assays?
Sm TGR block: 1.0%

What do the screens show for `O=[N+]([O-])c1c(NCc2ccccc2)cc(N2CCc3ccccc3C2)c2nonc12`?
NS1 function inh: -2.5%; Shiga toxin inh: 19.6; Pf growth 96h: inconclusive; Pf growth 48h: 17.0%; Sm TGR block: inconclusive; Cycloheximide cs: -3.3

How did Cc1occc1C(=O)N/N=C/C=C/c1ccc(N(C)C)cc1 do in these assays?
NS1 function inh: -11.0%; Shiga toxin inh: 79.4*; Pf growth 96h: 50.3%; Pf growth 48h: 39.9%; Sm TGR block: -13.2%; Cycloheximide cs: 52.5*

What do the screens show for `COc1cccc(C(=O)N2c3ccc(C)cc3C(C)(c3ccccc3)CC2(C)C)c1` (stereo not drawn)?
Sm TGR block: 7.2%

How did Cc1ccc(S(=O)(=O)NCc2csc(C)n2)cc1 do in these assays?
NS1 function inh: 0.0%; Shiga toxin inh: -4.3; Pf growth 96h: inconclusive; Pf growth 48h: 2.5%; Sm TGR block: -5.1%; Cycloheximide cs: -3.0

How did CC(C)(C)NC(=O)CN(C(=O)Cn1nnc(-c2ccccc2F)n1)c1cccc2c1CCCC2 do in these assays?
NS1 function inh: 19.5%; Shiga toxin inh: -17.8; Pf growth 96h: inconclusive; Pf growth 48h: inconclusive; Sm TGR block: 12.0%; Cycloheximide cs: -1.4

Results for CCOC(=O)N1CCc2c(sc(NC(=O)CCS(=O)(=O)c3ccccc3)c2C(N)=O)C1 ?
NS1 function inh: 22.2%; Shiga toxin inh: -13.3; Pf growth 96h: 14.7µM*; Pf growth 48h: inconclusive; Sm TGR block: -27.3%; Cycloheximide cs: 6.8

What do the screens show for `Cc1ccc(CSc2ncc(Cl)c(C(=O)Oc3ccc(F)cc3)n2)cc1`?
Sm TGR block: 10.7%

What do the screens show for `CN(C)/C=C/C(=O)c1cccc([N+](=O)[O-])c1`?
NS1 function inh: 6.9%; Shiga toxin inh: -3.8; Pf growth 96h: 2.6%; Pf growth 48h: -2.2%; Sm TGR block: -20.3%; Cycloheximide cs: 9.9

What do the screens show for `O=C(O)C1CC(c2ccccc2)=Nc2ccccc2S1` (stereo not drawn)?
NS1 function inh: 6.9%; Shiga toxin inh: 72.5*; Pf growth 96h: 38.6%; Pf growth 48h: inconclusive; Sm TGR block: -2.3%; Cycloheximide cs: 57.6*

How did C/C(=N\NC(=O)c1ccc(O)cc1)c1ccc(N2CCOCC2)cc1 do in these assays?
NS1 function inh: 1.9%; Shiga toxin inh: 30.2; Pf growth 96h: 51.0%; Pf growth 48h: 48.3%; Sm TGR block: 6.5%; Cycloheximide cs: 2.2

What do the screens show for `O=C(Cc1sc(Nc2ccccc2)nc1-c1ccccc1)NCc1ccccn1`?
Shiga toxin inh: 53.3*; Pf growth 96h: -6.1%; Pf growth 48h: 13.3%; Sm TGR block: 25.1µM*; Cycloheximide cs: 38.9*

Results for O=C1C(=Cc2ccco2)C(=O)c2ccccc21 ?
NS1 function inh: 9.2%; Shiga toxin inh: 14.0; Pf growth 96h: 16.5µM*; Pf growth 48h: 3.4%; Sm TGR block: -33.0%; Cycloheximide cs: 37.4*

What do the screens show for `COc1ccc(N(C(=O)c2ccc(OC)c(OC)c2)S(=O)(=O)c2ccc(Cl)cc2)cc1`?
Sm TGR block: -11.0%

Results for O=Cc1cnc(N2CCOCC2)nc1 ?
NS1 function inh: -3.5%; Shiga toxin inh: 28.3; Pf growth 96h: inconclusive; Pf growth 48h: 24.5%; Sm TGR block: -9.4%; Cycloheximide cs: 1.3

Screening data from PubChem BioAssay.
